# Laboratory results reported in PubChem BioAssay (NCATS).
# Inconclusive results are not listed. Unmarked numbers belong to inactive results. Calls of active or inactive are those of the source. Calls come from the whole dose curve; as a rule, active = well fitted curve in the direction sought with a large enough effect; inconclusive = small, poorly fitted or top-dose-only effect, or another doubt; inactive = no such curve, though single readings can be large; an effect the other way counts as inactive or inconclusive.
# Key:
# [1] = Quantitative highthroughput screen to assess conditional lethalithy of P12 Ichikawa cells grown in Human Plasma-Like Medium with dialyzed fetal bovine serum (HPLM+ds) (AID 1963879); details: ATP luminescence, 48 h; Potency: viability; series mostly up to 45.8 µM; note: nearly all actives have a fitted effect of over 35% in size; note: potency is the fitted concentration of half-maximal effect
# In short: (§1)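 Each medium arm—HPLM with 10% dialyzed FBS, or RPMI1640 with 5 mM glucose and 10% untreated or dialyzed FBS—was screened against an 11-point, 3-fold compound titration for 48 h at 37 °C, with CellTiter-Glo luminescence as endpoint.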
# [2] = Quantitative highthroughput screen to assess conditional lethalithy of P12 Ichikawa cells grown in RPMI1640 with dialyzed fetal bovine serum (RPMI+ds) (AID 1963880); details: ATP luminescence, 48 h; Potency: P12-Ichikawa viability; series mostly up to 45.8 µM; note: nearly all actives have a fitted effect of over 35% in size; note: potency is the fitted concentration of half-maximal effect;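 for viability: 100% = DMSO wells and 0% = empty wells on each plate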
# In short: as §1
# [3] = Quantitative highthroughput screen to assess conditional lethalithy of P12 Ichikawa cells grown in RPMI1640 with untreated serum (RPMI+s) (AID 1963881); details: ATP luminescence, 48 h; Potency: viability; series mostly up to 45.8 µM; note: nearly all actives have a fitted effect of over 35% in size; note: potency is the fitted concentration of half-maximal effect;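 for viability: 100% = DMSO wells and 0% = empty wells without cells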
# In short: as §1
# [4] = Quantitative highthroughput screen to assess conditional lethalithy of SEM cells grown in Human Plasma-Like Medium with dialyzed fetal bovine serum (HPLM+ds) (AID 1963882); details: SEM B-ALL cells in HPLM+ds, CellTiter-Glo viability, 48 h; series mostly up to 45.8 µM; note: nearly all actives have a fitted effect of over 35% in size; note: potency is the fitted concentration of half-maximal effect
# In short: as §1
# [5] = Quantitative highthroughput screen to assess conditional lethalithy of SEM cells grown in RPMI1640 with unreated serum (RPMI+s) (AID 1963883); details: SEM B-ALL cells, CellTiter-Glo viability, 48 h; series mostly up to 45.8 µM; note: nearly all actives have a fitted effect of over 35% in size; note: potency is the fitted concentration of half-maximal effect;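 for viability: 100% = DMSO wells and 0% = empty wells without cells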
# In short: as §1
# [6] = Quantitative highthroughput screen to assess conditional lethalithy of SEM cells grown in RPMI1640 with dialyzed fetal bovine serum (RPMI+ds) (AID 1963884); details: SEM B-ALL cells, RPMI+dialyzed FBS, CellTiter-Glo viability, 48 h; series mostly up to 45.8 µM; note: nearly all actives have a fitted effect of over 35% in size; note: potency is the fitted concentration of half-maximal effect;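 for viability: 100% = DMSO control wells and 0% = empty wells without cells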
# In short: as §1
# [7] = Quantitative highthroughput screen to assess conditional lethalithy of NOMO1 cells grown in Human Plasma-Like Medium with dialyzed fetal bovine serum (HPLM+ds) (AID 1963878); details: NOMO1 AML cells in HPLM+ds, CellTiter-Glo viability, 48 h; series mostly up to 45.8 µM
# In short: as §1
# [8] = Cellular viability qHTS for adrenocortical cancer (ACC) cell line NCI-H295R (AID 1963990); details: CellTiter-Glo ATP luminescence, 48 h; series mostly up to 46.1 µM;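 note: 0% = DMSO only wells and -100% = full killing with cytotoxic reference compound; nearly all actives have a fitted effect of over 60% in size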
# In short: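 Readout: CellTiter-Glo luminescence, 20 min RT. Exposure: 48 h, 37C/5% CO2. Cells: NCI-H295R, ITS-DMEM serum-free. Range: up to 46 uM. Analysis: 4PL fit, IC50 plus efficacy.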
# [9] = Cellular viability qHTS for adrenocortical cancer (ACC) cell line SW-13 (AID 1963989); details: SW-13 ACC cells viability, CellTiter-Glo, 48 h; activity (max response): active compounds read low;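 note: cells grown in serum-free medium with ITS supplement; % is set by controls: 0 for no effect and ±100 for the full control effect; nearly all actives have a fitted effect of over 65% in size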
# In short: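 Compound titrations (up to 46 uM final, in DMSO) were applied to SW-13 cells for 48 h at 37C/5% CO2. Reading used CellTiter-Glo after 20 min at room temperature; fitted curves yielded IC50 and efficacy.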
structure (smiles),measurement,setting,value
CON=C(C(=O)N[C@@H]1C(=O)N2C(C(=O)O)=C(CSC(=O)c3ccco3)CS[C@H]12)c1csc(N)n1,Potency,[1],inactive
same,Potency,[2],inactive
same,Potency,[3],inactive
same,Potency,[4],inactive
same,Potency,[5],inactive
same,Potency,[6],inactive
CCC(=O)NC[C@H](Cc1ccc(OCCc2nc(-c3ccccc3)oc2C)cc1)NC(C)=CC(=O)c1ccc(C(F)(F)F)cc1,Potency,[1],10.5 µM (active)
same,Potency,[2],16.6 µM (active)
same,Potency,[3],16.6 µM (active)
C=CC[C@@H]1C=C(C)C[C@H](C)C[C@H](OC)[C@H]2O[C@@](O)(C(=O)C(=O)N3CCCC[C@H]3C(=O)O[C@H](C(C)=C[C@@H]3CC[C@H](O)[C@H](OC)C3)[C@@H](C)[C@@H](O)CC1=O)[C@@H](C)C[C@@H]2OC,Potency,[7],4.18 µM (active)
same,Potency,[2],6.62 µM (active)
same,Potency,[3],6.62 µM (active)
same,Potency,[4],3.32 µM (active)
same,Potency,[5],1.48 µM (active)
CCOc1ccccc1N=Nc1c(C)[nH]n(-c2nc(-c3ccccc3)cs2)c1=O,Potency,[1],16.6 µM (active)
same,Potency,[2],inactive
same,Potency,[3],inactive
same,Potency,[4],5.26 µM (active)
same,Potency,[5],6.62 µM (active)
same,Potency,[8],inactive
CCCCCCCCOc1ccccc1C(=O)Nc1ccc(C(=O)OCC[N+](C)(CC)CC)cc1,Potency,[1],inactive
Clc1ccc2ncc(-c3cccc(NC4CNC4)n3)n2c1,Potency,[7],20.9 µM (active)
same,Potency,[3],23.5 µM (active)
same,activity (max response),[9],12.3%
CO[C@@H](C(=O)N1Cc2[nH]nc(NC(=O)c3ccc(N4CCN(C)CC4)cc3)c2C1)c1ccccc1,Potency,[7],0.0469 µM (active)
same,Potency,[4],0.132 µM (active)
same,Potency,[5],0.0743 µM (active)
same,Potency,[6],0.0833 µM (active)
Cc1[nH]c(C=C2C(=O)Nc3ccc(S(=O)(=O)N(C)c4cccc(Cl)c4)cc32)c(C)c1C(=O)N1CCN(C)CC1,Potency,[1],18.7 µM (active)
same,Potency,[2],14.8 µM (active)
same,Potency,[3],18.7 µM (active)
same,Potency,[4],13.2 µM (active)
same,Potency,[5],11.8 µM (active)
same,Potency,[6],6.62 µM (active)
Cc1cnn(C)c1C(=O)Nc1cc(Nc2ccc3c(C=Cc4ccccn4)n[nH]c3c2)ccc1F,Potency,[7],16.6 µM (active)
same,Potency,[4],2.96 µM (active)
same,Potency,[5],3.72 µM (active)
same,Potency,[6],2.64 µM (active)
OCCN1C[C@H](O)[C@@H](O)[C@H](O)[C@@H]1CO,Potency,[1],2.64 µM (active)
same,Potency,[3],2.64 µM (active)
same,Potency,[4],inactive
same,Potency,[5],inactive
same,Potency,[6],inactive
